Measurements taken from the supplement of paper PMC11732987, “Enantioselective OTUD7B fragment discovery through chemoproteomics screening and high-throughput optimisation” (Communications Chemistry, 2025).

Experiments:
Test in all cases: log2 ratio of Biotin-Ahx-Ub-VS probe labelling (fragment/DMSO); higher = less target engagement (more negative = stronger competition), active = hit call of the paper (q ≤ 0.05, log2 ratio ≤ -1)
Details in all cases: compound concentration: 200 uM; treatment time: 3 h
[1] = target: T1, USP42 (UniProt Q9H9J4)
T1 sequence (whole entry): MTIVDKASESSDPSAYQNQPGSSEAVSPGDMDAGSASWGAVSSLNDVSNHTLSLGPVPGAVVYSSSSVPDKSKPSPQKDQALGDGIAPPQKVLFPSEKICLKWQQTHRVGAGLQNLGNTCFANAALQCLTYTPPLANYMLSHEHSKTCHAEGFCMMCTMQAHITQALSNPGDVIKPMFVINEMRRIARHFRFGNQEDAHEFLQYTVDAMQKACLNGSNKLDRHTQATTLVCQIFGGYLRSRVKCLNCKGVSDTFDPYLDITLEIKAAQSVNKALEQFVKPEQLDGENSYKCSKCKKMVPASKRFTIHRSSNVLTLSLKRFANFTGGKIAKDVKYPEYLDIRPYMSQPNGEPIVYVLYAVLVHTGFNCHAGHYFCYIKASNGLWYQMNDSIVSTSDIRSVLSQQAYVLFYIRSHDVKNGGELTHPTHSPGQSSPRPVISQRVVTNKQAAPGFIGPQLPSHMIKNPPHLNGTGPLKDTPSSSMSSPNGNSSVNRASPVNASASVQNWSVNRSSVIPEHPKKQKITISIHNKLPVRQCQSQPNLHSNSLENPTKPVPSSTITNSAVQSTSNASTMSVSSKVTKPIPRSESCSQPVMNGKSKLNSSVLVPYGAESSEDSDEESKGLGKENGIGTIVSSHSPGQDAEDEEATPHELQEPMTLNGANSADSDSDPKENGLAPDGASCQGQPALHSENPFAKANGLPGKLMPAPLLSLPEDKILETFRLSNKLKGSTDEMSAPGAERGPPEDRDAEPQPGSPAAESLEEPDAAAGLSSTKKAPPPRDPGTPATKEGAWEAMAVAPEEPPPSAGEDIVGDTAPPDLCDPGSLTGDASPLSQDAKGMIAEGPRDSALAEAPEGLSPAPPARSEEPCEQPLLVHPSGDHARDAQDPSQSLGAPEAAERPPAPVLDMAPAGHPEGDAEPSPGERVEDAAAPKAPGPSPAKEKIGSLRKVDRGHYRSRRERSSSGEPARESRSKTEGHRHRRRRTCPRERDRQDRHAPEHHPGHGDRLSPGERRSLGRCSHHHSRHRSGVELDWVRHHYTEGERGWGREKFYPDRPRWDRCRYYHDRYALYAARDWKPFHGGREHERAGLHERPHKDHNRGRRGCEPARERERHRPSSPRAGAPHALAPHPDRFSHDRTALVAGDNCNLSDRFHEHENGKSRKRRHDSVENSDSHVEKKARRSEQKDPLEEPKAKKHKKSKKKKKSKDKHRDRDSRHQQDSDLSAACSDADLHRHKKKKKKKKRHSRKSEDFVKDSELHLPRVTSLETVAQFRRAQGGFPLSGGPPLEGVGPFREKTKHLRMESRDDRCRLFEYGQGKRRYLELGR
In short: (§1)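 HEK293T lysate (495 µg per sample, in Tris/CHAPS/IGEPAL buffer with protease inhibitors) was treated in triplicate with fragment at 200 µM or with DMSO for 3 h. It was then treated with Biotin-Ahx-Ub-VS (0.5 µM final) for 1 h. Labelled DUBs were NeutrAvidin-enriched, digested with LysC and trypsin, and run by diaPASEF LC-MS/MS. Spectronaut label-free quantities were global-median-normalised. Values are average log2 ratios fragment/DMSO by unpaired t-test, using proteins with ≥2 unique peptides.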

[2] = target: USP46 (UniProt P62068)
Sequence of USP46 (P62068 whole entry): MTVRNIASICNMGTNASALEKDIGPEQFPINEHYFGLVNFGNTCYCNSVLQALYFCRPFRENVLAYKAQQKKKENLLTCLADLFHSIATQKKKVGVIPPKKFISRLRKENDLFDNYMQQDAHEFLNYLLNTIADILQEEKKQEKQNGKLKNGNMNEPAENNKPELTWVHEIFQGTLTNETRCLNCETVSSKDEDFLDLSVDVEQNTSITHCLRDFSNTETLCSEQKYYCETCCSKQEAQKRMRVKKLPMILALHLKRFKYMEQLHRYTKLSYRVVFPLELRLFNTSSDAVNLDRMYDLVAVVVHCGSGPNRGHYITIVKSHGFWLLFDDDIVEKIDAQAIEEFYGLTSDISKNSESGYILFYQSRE
In short: as §1

[3] = target: T2, USP47 (UniProt Q96K76)
T2 sequence (whole entry): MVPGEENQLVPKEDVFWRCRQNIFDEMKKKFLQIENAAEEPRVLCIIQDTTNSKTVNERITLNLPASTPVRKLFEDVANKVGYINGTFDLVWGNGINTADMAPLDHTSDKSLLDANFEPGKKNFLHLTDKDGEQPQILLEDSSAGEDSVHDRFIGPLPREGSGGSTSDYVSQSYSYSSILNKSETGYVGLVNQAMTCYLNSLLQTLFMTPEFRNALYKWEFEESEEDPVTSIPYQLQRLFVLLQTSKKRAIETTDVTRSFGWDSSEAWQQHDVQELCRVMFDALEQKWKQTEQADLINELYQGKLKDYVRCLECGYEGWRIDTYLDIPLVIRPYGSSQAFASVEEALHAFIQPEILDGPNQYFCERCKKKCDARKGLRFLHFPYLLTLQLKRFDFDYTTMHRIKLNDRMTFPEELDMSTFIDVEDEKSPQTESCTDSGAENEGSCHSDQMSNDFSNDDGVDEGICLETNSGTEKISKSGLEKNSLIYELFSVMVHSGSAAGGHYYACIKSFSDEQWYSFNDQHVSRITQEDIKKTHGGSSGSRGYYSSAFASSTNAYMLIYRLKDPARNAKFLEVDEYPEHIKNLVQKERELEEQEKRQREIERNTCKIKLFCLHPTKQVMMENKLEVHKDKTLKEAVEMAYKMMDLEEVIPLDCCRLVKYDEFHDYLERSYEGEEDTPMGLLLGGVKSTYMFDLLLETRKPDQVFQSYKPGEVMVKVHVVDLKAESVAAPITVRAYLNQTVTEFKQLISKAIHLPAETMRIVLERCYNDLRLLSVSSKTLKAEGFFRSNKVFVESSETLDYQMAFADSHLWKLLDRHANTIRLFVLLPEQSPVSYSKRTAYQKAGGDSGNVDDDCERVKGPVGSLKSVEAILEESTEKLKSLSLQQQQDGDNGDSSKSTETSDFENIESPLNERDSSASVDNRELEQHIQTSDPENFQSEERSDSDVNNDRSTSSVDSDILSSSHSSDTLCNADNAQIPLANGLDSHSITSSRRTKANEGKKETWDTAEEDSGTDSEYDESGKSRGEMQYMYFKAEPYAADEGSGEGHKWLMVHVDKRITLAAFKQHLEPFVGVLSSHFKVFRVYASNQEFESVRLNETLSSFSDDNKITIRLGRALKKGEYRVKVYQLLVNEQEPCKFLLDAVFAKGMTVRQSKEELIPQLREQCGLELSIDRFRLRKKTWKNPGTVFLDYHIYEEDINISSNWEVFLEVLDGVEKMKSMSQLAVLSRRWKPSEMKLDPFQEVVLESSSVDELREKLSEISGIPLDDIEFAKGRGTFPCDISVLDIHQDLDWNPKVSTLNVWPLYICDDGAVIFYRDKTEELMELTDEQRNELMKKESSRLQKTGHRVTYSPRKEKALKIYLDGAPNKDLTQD
In short: as §1

[4] = target: T3, USP48 (UniProt Q86UV5)
T3 sequence (whole entry): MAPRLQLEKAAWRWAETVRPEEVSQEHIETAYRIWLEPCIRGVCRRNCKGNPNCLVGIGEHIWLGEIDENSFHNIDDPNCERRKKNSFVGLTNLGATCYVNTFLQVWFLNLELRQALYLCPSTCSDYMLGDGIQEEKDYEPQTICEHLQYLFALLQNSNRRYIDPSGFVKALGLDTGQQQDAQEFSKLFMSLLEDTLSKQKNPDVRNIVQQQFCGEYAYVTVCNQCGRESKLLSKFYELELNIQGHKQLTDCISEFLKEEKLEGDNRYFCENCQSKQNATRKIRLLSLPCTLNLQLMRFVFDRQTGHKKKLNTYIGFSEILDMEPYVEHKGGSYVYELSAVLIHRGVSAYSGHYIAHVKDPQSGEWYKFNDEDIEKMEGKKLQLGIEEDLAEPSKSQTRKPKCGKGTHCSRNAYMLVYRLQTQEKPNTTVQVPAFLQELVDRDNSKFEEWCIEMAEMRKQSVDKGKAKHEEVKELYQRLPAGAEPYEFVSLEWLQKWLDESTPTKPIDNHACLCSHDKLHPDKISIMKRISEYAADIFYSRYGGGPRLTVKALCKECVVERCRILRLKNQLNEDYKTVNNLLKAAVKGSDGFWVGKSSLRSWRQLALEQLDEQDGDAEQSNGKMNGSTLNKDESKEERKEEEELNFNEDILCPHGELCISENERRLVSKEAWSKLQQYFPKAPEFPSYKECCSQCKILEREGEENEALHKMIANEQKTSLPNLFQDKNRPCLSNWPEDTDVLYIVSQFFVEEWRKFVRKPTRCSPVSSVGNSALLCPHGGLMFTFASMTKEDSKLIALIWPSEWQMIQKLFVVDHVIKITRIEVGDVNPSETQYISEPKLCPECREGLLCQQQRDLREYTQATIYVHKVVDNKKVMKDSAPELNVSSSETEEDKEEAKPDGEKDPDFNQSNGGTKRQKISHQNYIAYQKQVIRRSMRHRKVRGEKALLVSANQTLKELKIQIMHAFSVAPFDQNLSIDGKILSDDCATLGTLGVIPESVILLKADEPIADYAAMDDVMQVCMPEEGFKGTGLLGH
In short: as §1

[5] = target: T4, USP5 (UniProt P45974)
T4 sequence (whole entry): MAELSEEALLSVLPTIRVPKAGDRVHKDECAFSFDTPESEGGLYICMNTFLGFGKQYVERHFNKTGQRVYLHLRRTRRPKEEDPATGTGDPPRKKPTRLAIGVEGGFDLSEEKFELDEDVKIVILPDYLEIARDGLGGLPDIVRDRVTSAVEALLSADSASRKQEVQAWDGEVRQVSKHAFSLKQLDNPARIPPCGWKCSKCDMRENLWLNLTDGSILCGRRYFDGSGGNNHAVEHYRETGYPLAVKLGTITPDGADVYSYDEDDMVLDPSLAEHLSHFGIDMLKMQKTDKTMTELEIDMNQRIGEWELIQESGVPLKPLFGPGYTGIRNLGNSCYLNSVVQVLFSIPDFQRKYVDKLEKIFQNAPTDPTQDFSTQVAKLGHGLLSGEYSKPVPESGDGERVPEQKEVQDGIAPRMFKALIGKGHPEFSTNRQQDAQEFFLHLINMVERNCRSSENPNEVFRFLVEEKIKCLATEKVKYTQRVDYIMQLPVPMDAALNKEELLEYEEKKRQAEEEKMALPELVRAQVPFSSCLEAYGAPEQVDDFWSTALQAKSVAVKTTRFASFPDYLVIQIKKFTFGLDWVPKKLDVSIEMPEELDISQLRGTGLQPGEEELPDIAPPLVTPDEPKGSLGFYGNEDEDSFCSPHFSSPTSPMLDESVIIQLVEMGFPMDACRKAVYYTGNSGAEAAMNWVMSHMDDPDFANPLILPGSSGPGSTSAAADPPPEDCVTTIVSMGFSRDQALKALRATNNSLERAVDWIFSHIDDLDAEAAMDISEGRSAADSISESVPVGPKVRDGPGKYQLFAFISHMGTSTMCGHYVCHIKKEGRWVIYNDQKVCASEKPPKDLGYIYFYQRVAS
In short: as §1

[6] = target: USP54 (UniProt Q70EL1)
Sequence of USP54 (Q70EL1 whole entry): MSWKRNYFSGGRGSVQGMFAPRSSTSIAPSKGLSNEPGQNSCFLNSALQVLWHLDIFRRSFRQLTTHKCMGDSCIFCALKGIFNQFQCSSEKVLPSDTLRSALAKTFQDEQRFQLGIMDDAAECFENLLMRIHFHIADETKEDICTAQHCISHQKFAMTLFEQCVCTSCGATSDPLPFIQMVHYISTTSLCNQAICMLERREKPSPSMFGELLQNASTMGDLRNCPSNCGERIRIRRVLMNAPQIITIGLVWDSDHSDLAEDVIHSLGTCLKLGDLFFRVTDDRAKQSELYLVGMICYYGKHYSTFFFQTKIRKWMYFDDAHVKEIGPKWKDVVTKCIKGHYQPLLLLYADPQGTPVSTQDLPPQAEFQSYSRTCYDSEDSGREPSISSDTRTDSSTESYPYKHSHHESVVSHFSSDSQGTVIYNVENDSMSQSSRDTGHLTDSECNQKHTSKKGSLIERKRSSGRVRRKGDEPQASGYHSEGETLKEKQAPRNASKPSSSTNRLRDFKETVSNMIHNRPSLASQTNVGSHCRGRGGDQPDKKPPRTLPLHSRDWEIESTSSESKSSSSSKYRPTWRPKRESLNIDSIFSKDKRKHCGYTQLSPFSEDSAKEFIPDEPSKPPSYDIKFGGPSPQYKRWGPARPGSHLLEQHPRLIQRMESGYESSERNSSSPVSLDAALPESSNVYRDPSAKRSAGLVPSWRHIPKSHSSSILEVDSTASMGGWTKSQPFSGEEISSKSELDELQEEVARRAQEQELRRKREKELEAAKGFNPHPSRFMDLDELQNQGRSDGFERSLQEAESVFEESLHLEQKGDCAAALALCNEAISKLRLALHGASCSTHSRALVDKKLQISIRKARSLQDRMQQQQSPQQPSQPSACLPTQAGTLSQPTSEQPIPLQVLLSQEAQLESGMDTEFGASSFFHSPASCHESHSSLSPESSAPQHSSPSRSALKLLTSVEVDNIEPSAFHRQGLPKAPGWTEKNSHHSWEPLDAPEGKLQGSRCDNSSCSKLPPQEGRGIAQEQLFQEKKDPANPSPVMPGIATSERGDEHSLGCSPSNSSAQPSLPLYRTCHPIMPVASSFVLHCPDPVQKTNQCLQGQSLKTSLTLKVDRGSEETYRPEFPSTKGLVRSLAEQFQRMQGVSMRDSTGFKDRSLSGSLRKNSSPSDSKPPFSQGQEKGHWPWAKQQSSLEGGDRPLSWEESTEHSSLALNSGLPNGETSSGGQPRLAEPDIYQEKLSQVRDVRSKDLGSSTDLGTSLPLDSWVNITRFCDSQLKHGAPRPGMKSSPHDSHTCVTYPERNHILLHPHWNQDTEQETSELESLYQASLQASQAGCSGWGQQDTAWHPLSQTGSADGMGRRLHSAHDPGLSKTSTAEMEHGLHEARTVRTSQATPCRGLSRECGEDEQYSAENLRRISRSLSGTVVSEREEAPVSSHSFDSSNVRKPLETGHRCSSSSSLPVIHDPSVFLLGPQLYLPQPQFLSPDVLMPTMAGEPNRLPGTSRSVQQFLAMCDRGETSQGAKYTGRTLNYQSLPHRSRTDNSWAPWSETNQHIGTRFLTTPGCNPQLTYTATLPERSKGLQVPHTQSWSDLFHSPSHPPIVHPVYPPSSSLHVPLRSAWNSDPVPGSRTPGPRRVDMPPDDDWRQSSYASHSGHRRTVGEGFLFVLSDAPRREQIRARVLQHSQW
In short: as §1

[7] = target: USP7 (UniProt Q93009)
In short: as §1

[8] = target: T5, USP8 (UniProt P40818)
T5 sequence (whole entry): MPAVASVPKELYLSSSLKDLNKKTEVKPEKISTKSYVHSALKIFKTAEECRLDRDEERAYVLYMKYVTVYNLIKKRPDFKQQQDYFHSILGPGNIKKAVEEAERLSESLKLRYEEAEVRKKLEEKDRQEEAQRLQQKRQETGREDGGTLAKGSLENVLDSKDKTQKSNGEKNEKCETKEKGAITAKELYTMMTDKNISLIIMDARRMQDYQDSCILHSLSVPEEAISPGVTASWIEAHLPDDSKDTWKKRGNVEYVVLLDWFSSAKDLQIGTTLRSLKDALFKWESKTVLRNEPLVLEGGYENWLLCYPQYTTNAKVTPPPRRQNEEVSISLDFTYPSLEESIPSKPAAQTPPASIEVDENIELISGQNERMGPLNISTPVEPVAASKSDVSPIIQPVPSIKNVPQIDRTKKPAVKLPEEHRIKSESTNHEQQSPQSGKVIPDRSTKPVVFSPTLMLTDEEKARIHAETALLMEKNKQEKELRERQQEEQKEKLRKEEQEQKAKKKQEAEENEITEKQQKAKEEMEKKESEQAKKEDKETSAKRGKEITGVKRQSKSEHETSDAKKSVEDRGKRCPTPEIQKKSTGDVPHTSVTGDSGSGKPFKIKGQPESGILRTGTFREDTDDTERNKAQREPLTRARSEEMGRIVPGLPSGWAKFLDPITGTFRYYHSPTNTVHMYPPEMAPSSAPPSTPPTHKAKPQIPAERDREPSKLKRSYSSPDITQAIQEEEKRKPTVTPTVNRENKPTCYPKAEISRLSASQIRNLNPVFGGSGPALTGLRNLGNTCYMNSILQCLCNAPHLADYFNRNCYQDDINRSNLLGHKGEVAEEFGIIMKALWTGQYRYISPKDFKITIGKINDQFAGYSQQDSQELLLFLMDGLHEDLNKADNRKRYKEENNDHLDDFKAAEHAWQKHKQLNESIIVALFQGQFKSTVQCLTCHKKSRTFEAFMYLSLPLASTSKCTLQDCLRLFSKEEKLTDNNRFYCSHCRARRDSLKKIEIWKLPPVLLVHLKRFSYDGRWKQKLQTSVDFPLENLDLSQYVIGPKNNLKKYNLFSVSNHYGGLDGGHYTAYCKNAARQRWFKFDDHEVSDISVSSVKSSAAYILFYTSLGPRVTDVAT
In short: as §1

[9] = target: USP9X (UniProt Q93008)
Sequence of USP9X (Q93008 whole entry): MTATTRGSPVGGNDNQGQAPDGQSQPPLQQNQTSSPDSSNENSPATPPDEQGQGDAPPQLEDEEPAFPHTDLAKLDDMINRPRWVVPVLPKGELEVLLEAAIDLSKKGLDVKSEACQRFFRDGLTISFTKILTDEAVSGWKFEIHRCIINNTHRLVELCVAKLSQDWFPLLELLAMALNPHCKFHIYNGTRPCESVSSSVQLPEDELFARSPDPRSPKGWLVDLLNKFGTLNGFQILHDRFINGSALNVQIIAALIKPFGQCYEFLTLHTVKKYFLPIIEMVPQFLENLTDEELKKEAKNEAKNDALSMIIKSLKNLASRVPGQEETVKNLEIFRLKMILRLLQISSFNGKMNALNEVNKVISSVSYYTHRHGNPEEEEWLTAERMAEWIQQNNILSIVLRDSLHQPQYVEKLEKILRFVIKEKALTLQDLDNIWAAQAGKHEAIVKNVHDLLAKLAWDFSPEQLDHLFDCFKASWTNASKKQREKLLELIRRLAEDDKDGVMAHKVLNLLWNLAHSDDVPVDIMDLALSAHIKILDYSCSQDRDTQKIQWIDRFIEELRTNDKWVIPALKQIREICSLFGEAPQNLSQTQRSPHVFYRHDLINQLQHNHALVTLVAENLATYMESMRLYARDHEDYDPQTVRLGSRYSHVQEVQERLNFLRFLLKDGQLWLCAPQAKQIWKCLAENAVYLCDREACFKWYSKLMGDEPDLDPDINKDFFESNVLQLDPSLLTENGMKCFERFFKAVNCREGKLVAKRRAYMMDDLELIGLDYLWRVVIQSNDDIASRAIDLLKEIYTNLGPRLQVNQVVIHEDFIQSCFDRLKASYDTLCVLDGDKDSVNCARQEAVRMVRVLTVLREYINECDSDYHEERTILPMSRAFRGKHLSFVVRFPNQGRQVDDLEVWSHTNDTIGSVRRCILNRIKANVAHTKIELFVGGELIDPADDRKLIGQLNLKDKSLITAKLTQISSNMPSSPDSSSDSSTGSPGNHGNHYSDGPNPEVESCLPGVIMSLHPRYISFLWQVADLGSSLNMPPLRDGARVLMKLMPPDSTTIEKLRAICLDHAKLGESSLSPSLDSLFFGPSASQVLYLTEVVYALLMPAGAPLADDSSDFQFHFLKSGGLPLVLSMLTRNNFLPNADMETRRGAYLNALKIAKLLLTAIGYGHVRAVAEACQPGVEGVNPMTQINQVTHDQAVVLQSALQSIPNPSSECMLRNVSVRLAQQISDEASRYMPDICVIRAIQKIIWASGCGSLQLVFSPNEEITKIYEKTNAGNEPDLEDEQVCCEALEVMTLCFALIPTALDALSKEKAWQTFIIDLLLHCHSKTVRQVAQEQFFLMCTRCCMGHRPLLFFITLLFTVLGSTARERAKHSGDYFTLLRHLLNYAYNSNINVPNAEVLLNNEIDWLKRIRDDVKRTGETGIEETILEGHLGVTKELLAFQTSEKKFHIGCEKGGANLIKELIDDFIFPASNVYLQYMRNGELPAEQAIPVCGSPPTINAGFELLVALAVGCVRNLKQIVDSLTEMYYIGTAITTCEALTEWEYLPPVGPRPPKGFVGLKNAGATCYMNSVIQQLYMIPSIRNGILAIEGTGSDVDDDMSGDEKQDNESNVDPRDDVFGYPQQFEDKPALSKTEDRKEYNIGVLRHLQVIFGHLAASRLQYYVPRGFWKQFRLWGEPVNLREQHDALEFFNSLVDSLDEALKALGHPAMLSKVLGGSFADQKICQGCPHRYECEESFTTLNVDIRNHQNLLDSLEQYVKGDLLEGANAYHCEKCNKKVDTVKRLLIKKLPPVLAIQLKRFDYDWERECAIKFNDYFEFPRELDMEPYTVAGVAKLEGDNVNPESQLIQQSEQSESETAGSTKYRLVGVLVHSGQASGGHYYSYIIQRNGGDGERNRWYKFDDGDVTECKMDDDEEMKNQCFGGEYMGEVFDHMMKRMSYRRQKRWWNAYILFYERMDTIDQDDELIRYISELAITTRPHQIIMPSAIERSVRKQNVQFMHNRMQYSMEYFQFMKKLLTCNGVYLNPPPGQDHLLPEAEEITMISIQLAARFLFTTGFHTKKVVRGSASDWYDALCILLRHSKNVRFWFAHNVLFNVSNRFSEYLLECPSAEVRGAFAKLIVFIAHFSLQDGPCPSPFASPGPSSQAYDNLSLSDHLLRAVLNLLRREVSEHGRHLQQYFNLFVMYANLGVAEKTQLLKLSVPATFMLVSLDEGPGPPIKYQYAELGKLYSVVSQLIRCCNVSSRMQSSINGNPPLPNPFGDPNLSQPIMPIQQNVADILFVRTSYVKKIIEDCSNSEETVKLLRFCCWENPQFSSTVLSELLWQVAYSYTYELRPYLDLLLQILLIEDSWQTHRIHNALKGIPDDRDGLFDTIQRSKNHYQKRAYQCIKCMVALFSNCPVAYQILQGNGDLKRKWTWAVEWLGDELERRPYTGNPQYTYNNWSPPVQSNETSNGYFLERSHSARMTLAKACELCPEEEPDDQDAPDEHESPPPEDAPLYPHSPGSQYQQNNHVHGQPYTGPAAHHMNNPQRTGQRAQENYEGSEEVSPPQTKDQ
In short: as §1

[10] = target: UniProt O00487
Sequence of UniProt O00487 (O00487 whole entry): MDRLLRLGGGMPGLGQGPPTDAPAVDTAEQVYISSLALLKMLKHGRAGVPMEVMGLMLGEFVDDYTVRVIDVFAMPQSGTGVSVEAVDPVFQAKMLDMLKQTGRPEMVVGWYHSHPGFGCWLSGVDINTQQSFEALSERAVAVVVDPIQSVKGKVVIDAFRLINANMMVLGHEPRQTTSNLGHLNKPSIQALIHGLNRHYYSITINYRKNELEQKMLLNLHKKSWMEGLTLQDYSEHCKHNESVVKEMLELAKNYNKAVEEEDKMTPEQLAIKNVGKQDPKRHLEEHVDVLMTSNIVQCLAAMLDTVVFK
In short: as §1

Measured: log2 ratio of Biotin-Ahx-Ub-VS probe labelling

Cc1nc(-c2cccc(NC(=O)CCl)c2)cs1
inactive: [1] 0.339 | [2] -0.382 | [3] -0.123 | [4] -0.43 | [5] -0.284 | [6] 0.0451 | [7] -0.163 | [8] -0.282 | [9] -0.362 | [10] -0.0542
